Data: PubChem BioAssay AID2284385 (EPA ToxCast)
Activity calls are given as the source filed them. Rule for the calls: active = hit-call score of the fitted dose curve at least 0.9, where 1 is the maximum; inactive = score below 0.9.

Biological target: human Peroxisome proliferator-activated Receptor alpha (PPARa), PPARA (gene 5465) (UniProt Q07869)
Assay: ERF_TW_NR_COA_hPPARA: Eurofins (ERF) Nuclear Receptor (NR) Functional Coactivator Assay for human Peroxisome proliferator-activated Receptor alpha (PPARa) Agonism & Antagonism, conducted at Taiwan lab site
Protocol: ERF_TW_NR_COA_hPPARA is a biochemical, single-readout assay that uses extracted gene-proteins in a cell-free assay. Measurements were taken 3 hours after chemical dosing in a 96-well plate. See PPARalpha Human NHR Functional Agonist Coactivator Assay, Panlabs.ERF_TW_NR_COA_hPPARA is an assay component calculated from the ERF_TW_NR_COA_hPPARA assay. It is designed to measure FRET using a type of binding reporter as detected by fluorescence intensity of GW7647 with fluorimetry technology.Data from the assay component ERF_TW_NR_COA_hPPARA was analyzed at the assay endpoint, ERF_TW_NR_COA_hPPARA, in the positive analysis fitting direction relative to DMSO as the negative control and baseline of activity. Using a type of binding reporter, gain-of-signal activity can be used to understand changes in binding as they relate to gene PPARA. To generalize the intended target to other relatable targets, this assay endpoint is annotated to the nuclear receptor intended target family, where the subfamily is non-steroidal.
Human recombinant peroxisome proliferators-activated receptor alpha (PPARA, PPARa, PPAR-alpha) hPPAR, NR1C1) receptors expressed in insect are used. Test compound and/or vehicle is incubated with the 2.5 nM receptors and binding buffer in modified kit buffer pH 7.4 for 3 hours at RT. Determination of the amount of complex formed is read microplate reader (excitation:337 nm, emission: 520/490 nm). Test compound-induced increase fluorescence by 50 percent or more (>/=50%) relative to the 1 uM GW7647 response indicates possible PPARa receptor agonist activity. Test compound-induced inhibition of 20 nM GW7647-induced fluorescence response by 50 percent or more (>/=50%) indicates receptor antagonist activity.

Sequence of human Peroxisome proliferator-activated Receptor alpha (PPARa), PPARA (gene 5465) (Q07869 whole entry, looked up): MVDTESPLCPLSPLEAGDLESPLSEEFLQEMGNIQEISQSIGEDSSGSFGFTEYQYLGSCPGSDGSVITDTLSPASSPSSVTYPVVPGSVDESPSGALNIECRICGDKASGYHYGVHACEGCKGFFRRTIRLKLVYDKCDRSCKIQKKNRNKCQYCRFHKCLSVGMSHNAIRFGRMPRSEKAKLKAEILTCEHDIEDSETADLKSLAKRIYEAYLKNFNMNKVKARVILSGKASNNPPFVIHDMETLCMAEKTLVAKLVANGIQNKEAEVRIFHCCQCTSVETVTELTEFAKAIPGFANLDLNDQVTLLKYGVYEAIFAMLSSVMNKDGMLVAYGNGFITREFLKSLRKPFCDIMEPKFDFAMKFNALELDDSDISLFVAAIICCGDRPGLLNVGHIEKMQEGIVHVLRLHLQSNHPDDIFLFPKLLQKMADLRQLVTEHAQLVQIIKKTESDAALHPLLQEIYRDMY

AC50, active:
O=C(Cl)C(F)(F)C(F)(F)C(F)(F)C(F)(F)C(F)(F)C(F)(F)F 31.6 µM, CC(C)(Oc1ccc(C(=O)c2ccc(Cl)cc2)cc1)C(=O)O 15.7 µM, O=C(O)C(F)(F)C(F)(F)C(F)(F)C(F)(F)C(F)(F)C(F)(F)C(F)F 31.1 µM

outcome, inactive:
CN(CCOc1ccc(CC2SC(=O)NC2=O)cc1)c1ccccn1 (configuration not stated), O=C(CC(=O)C(F)(F)C(F)(F)C(F)(F)F)c1cccs1, O=C(O)CCC(F)(F)C(F)(F)C(F)(F)F, O=C(O)C(F)(F)C(F)(F)C(F)(F)C(F)(F)C(F)(F)C(F)(F)C(F)(F)C(F)(F)Cl
